Activity calls are given as the source filed them. How the source made its calls: active means hit-call score of the fitted dose curve at least 0.9, where 1 is the maximum; inactive means score below 0.9.
Assays:
[1] = ATG_ISRE_CIS: Attagene CIS-FACTORIAL HepG2 Assay for human Interferon Regulatory Factor 1 (IRF1) binding to an Interferon-Stimulated Response Element (ISRE) (AID 2282948); conditions: HepG2 ISRE cis-reporter (Attagene), mRNA transcription readout; actives raise or lower the signal
Procedure, shortened: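 Signal reflects induction or loss of ISRE-linked reporter mRNA in transiently transfected HepG2 cells after a 24 h treatment, detected by fluorescent RT-PCR fragments on capillary electrophoresis and normalised to DMSO.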

[2] = ATG_M_32_CIS: Attagene CIS-FACTORIAL HepG2 Assay for M32 Transcription Factor (Internal Marker) (AID 2282949); conditions: HepG2 Attagene cis-factorial M32 reporter, mRNA; actives raise or lower the signal;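 further: background control marker of the multiplexed CIS panel rather than a real target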
Procedure, shortened: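 Transient MRTU transfection of HepG2; 24 h compound treatment; TriZol RNA, oligo(dT) RT, reporter PCR, 6-FAM primer extension, HpaI cut, CE. Gain/loss of signal vs DMSO.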

[3] = ATG_M_06_CIS: Attagene CIS-FACTORIAL HepG2 Assay for M06 Transcription Factor (Internal Marker) (AID 2282950); conditions: HepG2 Attagene CIS-FACTORIAL M06 internal marker reporter; actives raise or lower the signal
Procedure, shortened: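 HepG2 cells transiently transfected with cis-regulated multiple reporter transcription units were exposed to chemical for 24 h; reporter mRNA was quantified by RT-PCR, 6-FAM primer labelling, HpaI digestion and capillary electrophoresis, fitted bidirectionally against DMSO.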

[4] = target: Hypoxia-inducible factor 1-alpha (Homo sapiens) (UniProt Q16665); assay: ATG_HIF1a_CIS: Attagene CIS-FACTORIAL HepG2 Assay for human Hypoxia Inducible Factor 1 (HIF1A) (AID 2282951); conditions: HepG2 Attagene cis-factorial HIF1a reporter transcription; actives raise or lower the signal
Hypoxia-inducible factor 1-alpha (Homo sapiens), sequence (Q16665 whole entry, looked up): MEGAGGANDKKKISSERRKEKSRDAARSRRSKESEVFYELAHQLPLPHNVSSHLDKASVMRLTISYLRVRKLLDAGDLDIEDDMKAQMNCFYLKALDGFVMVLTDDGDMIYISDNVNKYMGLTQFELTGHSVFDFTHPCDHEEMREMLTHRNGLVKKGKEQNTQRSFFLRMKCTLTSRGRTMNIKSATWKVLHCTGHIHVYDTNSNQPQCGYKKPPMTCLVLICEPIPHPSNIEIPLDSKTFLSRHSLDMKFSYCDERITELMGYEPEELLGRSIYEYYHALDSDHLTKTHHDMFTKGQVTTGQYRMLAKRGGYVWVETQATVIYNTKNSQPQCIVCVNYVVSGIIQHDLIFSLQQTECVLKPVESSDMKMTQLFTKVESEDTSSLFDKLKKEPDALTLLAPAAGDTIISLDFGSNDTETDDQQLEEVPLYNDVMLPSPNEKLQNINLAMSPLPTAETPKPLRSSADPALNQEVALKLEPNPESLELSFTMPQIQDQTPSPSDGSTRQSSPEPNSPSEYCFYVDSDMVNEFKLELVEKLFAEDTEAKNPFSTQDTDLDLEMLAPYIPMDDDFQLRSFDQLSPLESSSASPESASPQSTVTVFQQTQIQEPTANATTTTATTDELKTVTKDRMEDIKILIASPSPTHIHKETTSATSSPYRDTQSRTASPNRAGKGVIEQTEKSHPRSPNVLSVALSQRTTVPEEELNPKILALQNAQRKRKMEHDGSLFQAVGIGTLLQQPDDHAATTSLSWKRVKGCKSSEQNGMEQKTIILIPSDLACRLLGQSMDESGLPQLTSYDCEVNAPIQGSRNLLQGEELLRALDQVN
Procedure, shortened: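 Dosed 24 h, transfected HepG2 cells yielded total RNA whose reporter transcripts were RT-PCR-amplified and sized by capillary electrophoresis using fluorescent labelling; DMSO defined baseline, with gain and loss of signal both fitted.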

[5] = target: Hepatocyte nuclear factor 6 (Homo sapiens) (UniProt Q9UBC0); assay: ATG_HNF6_CIS: Attagene CIS-FACTORIAL HepG2 Assay for human Hepatocyte Nuclear Factor 6 (HNF6) (AID 2282952); conditions: HepG2 Attagene cis-factorial HNF6 reporter transcription; actives raise or lower the signal
Hepatocyte nuclear factor 6 (Homo sapiens), sequence (Q9UBC0 whole entry, looked up): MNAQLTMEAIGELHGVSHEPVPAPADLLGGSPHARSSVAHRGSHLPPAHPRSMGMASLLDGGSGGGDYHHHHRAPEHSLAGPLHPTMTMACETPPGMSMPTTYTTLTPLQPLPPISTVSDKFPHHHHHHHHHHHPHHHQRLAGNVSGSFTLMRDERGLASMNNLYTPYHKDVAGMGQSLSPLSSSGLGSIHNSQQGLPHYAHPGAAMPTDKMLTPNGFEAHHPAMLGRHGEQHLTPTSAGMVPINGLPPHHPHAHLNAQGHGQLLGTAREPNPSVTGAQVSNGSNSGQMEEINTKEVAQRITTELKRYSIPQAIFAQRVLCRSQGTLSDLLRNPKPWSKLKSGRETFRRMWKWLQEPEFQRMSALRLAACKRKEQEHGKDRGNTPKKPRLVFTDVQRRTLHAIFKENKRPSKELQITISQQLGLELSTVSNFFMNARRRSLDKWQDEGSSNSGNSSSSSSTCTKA
Procedure, shortened: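 Endogenous factor activity read in transiently transfected HepG2 via promoter-regulated reporter transcripts. RNA harvested 24 h post-dosing, reverse-transcribed, PCR-amplified, FAM-labelled, HpaI-digested and resolved by capillary electrophoresis; fitted in both directions against DMSO.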

[6] = target: Heat shock factor protein 1 (Homo sapiens) (UniProt Q00613); assay: ATG_HSE_CIS: Attagene CIS-FACTORIAL HepG2 Assay for human Heat Shock Transcription Factor 1 (HSE) (AID 2282953); conditions: HepG2 HSE cis-reporter, Attagene RNA transcription; actives raise or lower the signal
Heat shock factor protein 1 (Homo sapiens), sequence (Q00613 whole entry, looked up): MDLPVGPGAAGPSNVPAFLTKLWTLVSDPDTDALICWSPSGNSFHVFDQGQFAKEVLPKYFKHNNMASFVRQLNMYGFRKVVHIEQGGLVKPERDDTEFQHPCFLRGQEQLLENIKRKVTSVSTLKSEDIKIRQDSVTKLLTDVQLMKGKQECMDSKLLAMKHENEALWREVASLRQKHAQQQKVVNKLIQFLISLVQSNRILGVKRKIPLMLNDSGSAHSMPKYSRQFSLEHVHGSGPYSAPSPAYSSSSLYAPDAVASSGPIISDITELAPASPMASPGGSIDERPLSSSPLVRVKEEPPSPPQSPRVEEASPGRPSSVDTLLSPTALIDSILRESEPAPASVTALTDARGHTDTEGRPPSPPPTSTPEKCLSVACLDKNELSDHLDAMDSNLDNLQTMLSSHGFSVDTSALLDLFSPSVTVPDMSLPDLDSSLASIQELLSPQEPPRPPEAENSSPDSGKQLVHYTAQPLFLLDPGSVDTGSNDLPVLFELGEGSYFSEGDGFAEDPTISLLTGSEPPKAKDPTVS
Procedure, shortened: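 HepG2 cells transiently transfected with multiple reporter transcription units under cis-regulatory promoter control, measuring endogenous transcription factor activity. After 24 h chemical exposure, reporter mRNA quantified by RT-PCR, fluorescent labelling, HpaI digestion and capillary electrophoresis; bidirectional fit versus DMSO.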

[7] = ATG_MRE_CIS: Attagene CIS-FACTORIAL HepG2 Assay for human Metal Responsive Element (MRE) (AID 2282954); conditions: HepG2 MRE cis-reporter transcription, Attagene multiplex; actives raise or lower the signal
Procedure, shortened: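 Multiplexed cis-reporter assay in human HepG2 liver cells, 24 h incubation with test chemical. Reporter transcripts measured by RT-PCR and capillary electrophoresis; values from bidirectional curve fitting versus DMSO.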

[8] = ATG_PBREM_CIS: Attagene CIS-FACTORIAL HepG2 Assay for human Phenobarbital-responsive Enhancer Module (PBREM) (AID 2282955); conditions: HepG2 PBREM cis-reporter, Attagene multiplexed transcription; actives raise or lower the signal
Procedure, shortened: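 Transfected liver-derived HepG2 cells exposed 24 h; PBREM reporter transcript quantified via RT-PCR and capillary electrophoresis, with activity in either direction referenced to DMSO.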

[9] = target: Paired box protein Pax-6 (Homo sapiens) (UniProt P26367); assay: ATG_Pax6_CIS: Attagene CIS-FACTORIAL HepG2 Assay for human Paired Box 6 (PAX6) (AID 2282956); conditions: HepG2 CIS-FACTORIAL PAX6 reporter transcription, RNA readout; actives raise or lower the signal
Paired box protein Pax-6 (Homo sapiens), sequence (P26367 whole entry, looked up): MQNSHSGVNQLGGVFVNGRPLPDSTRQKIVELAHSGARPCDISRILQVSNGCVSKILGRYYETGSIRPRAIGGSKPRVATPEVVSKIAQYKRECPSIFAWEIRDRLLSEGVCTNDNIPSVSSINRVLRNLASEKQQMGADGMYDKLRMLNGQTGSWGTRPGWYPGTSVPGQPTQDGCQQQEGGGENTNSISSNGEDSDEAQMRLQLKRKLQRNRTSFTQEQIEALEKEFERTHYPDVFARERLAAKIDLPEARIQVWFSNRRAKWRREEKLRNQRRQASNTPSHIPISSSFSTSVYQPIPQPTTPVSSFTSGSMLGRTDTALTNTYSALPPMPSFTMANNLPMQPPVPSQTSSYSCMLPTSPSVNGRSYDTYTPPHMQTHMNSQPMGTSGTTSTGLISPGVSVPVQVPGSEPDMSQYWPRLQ
Procedure, shortened: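 Values derive from bidirectional curve fitting of reporter mRNA signal relative to DMSO. HepG2 cells bearing transfected cis-regulated MRTUs were exposed for 24 h; transcripts were read by RT-PCR and capillary electrophoresis.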

[10] = ATG_PXRE_CIS: Attagene CIS-FACTORIAL HepG2 Assay for human Pregnane X Receptor Element (PXRE) (AID 2282957); conditions: HepG2 Attagene CIS-FACTORIAL PXRE reporter, mRNA; actives raise or lower the signal
Procedure, shortened: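 Reporter transcripts under endogenous PXR-responsive cis-regulation quantified from total RNA of transfected HepG2 cells 24 h post-dosing, via RT-PCR with fluorescent primer extension and capillary electrophoresis. Gain or loss of signal fitted against DMSO baseline.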

[11] = ATG_PPRE_CIS: Attagene CIS-FACTORIAL HepG2 Assay for human Peroxisome Proliferator-activated Response Element (PPRE) (AID 2282958); conditions: HepG2 PPRE cis-element reporter, Attagene transcription factor profiling; actives raise or lower the signal
Procedure, shortened: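 Measured endpoint: PPRE-controlled reporter mRNA, detected by RT-PCR and capillary electrophoresis fluorescence, from transiently transfected HepG2 cells 24 h after dosing. Curves fitted in both directions using DMSO baseline.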

[12] = ATG_RORE_CIS: Attagene CIS-FACTORIAL HepG2 Assay for human RAR-related Orphan Receptor Element (RORE) (AID 2282959); conditions: HepG2 Attagene cis-factorial RORE reporter, mRNA; actives raise or lower the signal
Procedure, shortened: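 Transiently transfected HepG2 reporter cells were treated 24 h. Reporter transcripts were detected by RT-PCR and capillary electrophoresis, with bidirectional fitting against DMSO.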

[13] = ATG_Sox_CIS: Attagene CIS-FACTORIAL HepG2 Assay for human SRY-box transcription factor (SOX) (AID 2282960); conditions: HepG2 Attagene cis-factorial SOX reporter, mRNA; actives raise or lower the signal
Procedure, shortened: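 Gain- or loss-of-signal endpoint, fitted bidirectionally with DMSO as negative control. Based on reporter mRNA from transfected HepG2 cells harvested 24 h post-treatment and quantified via RT-PCR and capillary electrophoresis.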

[14] = target: Transcription factor Sp1 (Homo sapiens) (UniProt P08047); assay: ATG_Sp1_CIS: Attagene CIS-FACTORIAL HepG2 Assay for human Specificity Protein 1 (Sp1) (AID 2282961); conditions: HepG2 Sp1 cis-reporter transcription, actives raise or lower the signal
Transcription factor Sp1 (Homo sapiens), sequence (P08047 whole entry, looked up, the tested form may be a part): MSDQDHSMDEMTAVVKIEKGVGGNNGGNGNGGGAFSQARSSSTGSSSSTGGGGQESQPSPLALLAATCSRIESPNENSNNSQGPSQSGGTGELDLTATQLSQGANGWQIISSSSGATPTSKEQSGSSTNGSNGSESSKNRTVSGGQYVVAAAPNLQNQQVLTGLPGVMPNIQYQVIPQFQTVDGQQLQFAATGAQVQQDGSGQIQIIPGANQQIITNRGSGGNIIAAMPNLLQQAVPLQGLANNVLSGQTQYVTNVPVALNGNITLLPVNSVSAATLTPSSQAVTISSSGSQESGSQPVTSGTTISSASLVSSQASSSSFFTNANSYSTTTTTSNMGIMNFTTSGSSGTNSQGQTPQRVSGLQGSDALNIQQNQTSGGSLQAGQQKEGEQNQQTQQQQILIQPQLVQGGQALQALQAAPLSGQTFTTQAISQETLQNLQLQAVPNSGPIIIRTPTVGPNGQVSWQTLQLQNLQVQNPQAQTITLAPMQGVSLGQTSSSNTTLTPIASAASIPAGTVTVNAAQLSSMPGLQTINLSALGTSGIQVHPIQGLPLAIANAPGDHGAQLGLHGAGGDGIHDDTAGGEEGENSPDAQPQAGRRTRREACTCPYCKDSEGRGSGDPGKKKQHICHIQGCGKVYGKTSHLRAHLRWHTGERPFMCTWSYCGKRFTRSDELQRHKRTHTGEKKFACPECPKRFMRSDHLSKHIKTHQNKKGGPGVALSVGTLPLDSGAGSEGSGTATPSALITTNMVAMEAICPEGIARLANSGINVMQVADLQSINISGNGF
Procedure, shortened: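 Endpoint reflects endogenous Sp1 transcriptional activity, not an exogenous fusion protein: HepG2 cells with transfected cis-regulated reporters, 24 h dosing, RT-PCR/capillary electrophoresis mRNA read-out, DMSO-normalised bidirectional fit.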

[15] = ATG_SREBP_CIS: Attagene CIS-FACTORIAL HepG2 Assay for human Sterol Regulatory Element Binding (SREBP) (AID 2282962); conditions: HepG2 Attagene cis-factorial SREBP reporter, mRNA; actives raise or lower the signal
Procedure, shortened: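 Values derive from bidirectional curve fitting with DMSO as baseline. The underlying measurement is reporter mRNA from cis-element-regulated units in transiently transfected HepG2, quantified by RT-PCR and capillary electrophoresis after 24 h exposure.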

[16] = target: Signal transducer and activator of transcription 3 (Homo sapiens) (UniProt P40763); assay: ATG_STAT3_CIS: Attagene CIS-FACTORIAL HepG2 Assay for human Signal Transducer and Activator of Transcription 3 (STAT3) (AID 2282963); conditions: HepG2, Attagene cis-factorial STAT3 reporter transcription; actives raise or lower the signal
Signal transducer and activator of transcription 3 (Homo sapiens), sequence (P40763 whole entry, looked up): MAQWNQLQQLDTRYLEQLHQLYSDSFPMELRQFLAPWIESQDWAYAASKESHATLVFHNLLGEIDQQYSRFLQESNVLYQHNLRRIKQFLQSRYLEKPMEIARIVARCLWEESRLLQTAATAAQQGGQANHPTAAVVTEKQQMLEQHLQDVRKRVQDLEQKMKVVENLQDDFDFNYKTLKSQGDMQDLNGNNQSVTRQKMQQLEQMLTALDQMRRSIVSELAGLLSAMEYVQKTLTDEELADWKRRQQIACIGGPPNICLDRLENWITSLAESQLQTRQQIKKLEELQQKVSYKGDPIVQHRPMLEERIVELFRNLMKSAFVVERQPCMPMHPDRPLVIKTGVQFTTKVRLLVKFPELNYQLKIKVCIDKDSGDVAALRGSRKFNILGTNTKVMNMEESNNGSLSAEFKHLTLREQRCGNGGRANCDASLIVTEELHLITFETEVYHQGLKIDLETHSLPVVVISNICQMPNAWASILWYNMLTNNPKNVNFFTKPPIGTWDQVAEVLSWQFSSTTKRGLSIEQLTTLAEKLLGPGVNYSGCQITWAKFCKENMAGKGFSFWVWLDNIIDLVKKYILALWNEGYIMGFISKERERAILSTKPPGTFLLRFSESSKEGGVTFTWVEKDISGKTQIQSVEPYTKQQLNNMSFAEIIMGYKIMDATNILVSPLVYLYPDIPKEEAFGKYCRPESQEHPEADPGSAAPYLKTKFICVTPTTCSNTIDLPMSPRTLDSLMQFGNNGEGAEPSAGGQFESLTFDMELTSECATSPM
Procedure, shortened: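 Cis-factorial format: endogenous transcription factors in HepG2 drive transfected reporter units. After 24 h treatment, reporter RNA was reverse-transcribed, amplified, FAM-labelled and HpaI-digested before CE analysis; activity scored in both directions against DMSO.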

[17] = ATG_TCF_b_cat_CIS: Attagene CIS-FACTORIAL HepG2 Assay for human T-Cell-Factor with beta-catenin (TCF/b-cat) (AID 2282965); conditions: HepG2 TCF/beta-catenin cis-reporter transcription, actives raise or lower the signal
Procedure, shortened: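 Endogenous transcription factor activity is captured through cis-promoter reporter constructs transiently introduced into human HepG2 liver cells. Induced reporter mRNA is measured after 24 h and fitted bidirectionally relative to DMSO.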

[18] = ATG_TAL_CIS: Attagene CIS-FACTORIAL HepG2 Assay for human TAL Basal Promoter (AID 2282966); conditions: HepG2 Attagene cis-factorial TAL promoter reporter; actives raise or lower the signal;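 further: background control endpoint measuring basal TAL promoter reporter mRNA not a specific factor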
Procedure, shortened: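 Background-control endpoint: basal TAL promoter reporter transcripts in transiently transfected HepG2, measured 24 h after dosing. Read-out by RT-PCR with fluorescent primer extension and capillary electrophoresis; gain or loss of signal fitted relative to DMSO.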

[19] = ATG_TGFb_CIS: Attagene CIS-FACTORIAL HepG2 Assay for human Transforming Growth Factor (TGF) (AID 2282967); conditions: HepG2 Attagene CIS TGFb reporter, mRNA transcription; actives raise or lower the signal
Procedure, shortened: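 HepG2 cells transiently transfected with cis-promoter-driven multiplexed reporter units; 24 h compound exposure. Reporter mRNA measured by RT-PCR, 6-FAM labeling, HpaI digestion and capillary electrophoresis; bidirectional fit versus DMSO baseline.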

[20] = ATG_TA_CIS: Attagene CIS-FACTORIAL HepG2 Assay for human TA Basal Promoter (AID 2282964); conditions: HepG2 Attagene CIS-factorial TA basal promoter reporter; actives raise or lower the signal
Procedure, shortened: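 HepG2 cells transiently transfected with multiplexed cis-promoter reporter units, dosed 24 h. Reporter mRNA measured by RT-PCR, 6-FAM labelling, HpaI digestion and capillary electrophoresis; bidirectional fit versus DMSO baseline, serving as background control.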

Measured: AC50

CC1(C)[C@H](/C=C2\CCSC2=O)[C@@H]1C(=O)OCc1coc(Cc2ccccc2)c1
active: [4] 12.9 µM | [7] 19.8 µM | [8] 0.313 µM | [9] 11.1 µM | [10] 0.143 µM | [12] 24.8 µM
inactive: [1] | [2] | [3] | [5] | [6] | [11] | [13] | [14] | [15] | [16] | [17] | [18] | [19]

Clc1cccc(Cl)c1
inactive: [1] | [2] | [3] | [4] | [5] | [6] | [7] | [8] | [9] | [10] | [11] | [12] | [13] | [14] | [15] | [16] | [17] | [18]

CCCCOP(=O)(CCCC)OCCCC
active: [10] 6.97 µM
inactive: [1] | [2] | [3] | [4] | [5] | [6] | [7] | [8] | [9] | [11] | [13] | [14] | [15] | [16] | [20] | [17] | [18] | [19]

COCCl
inactive: [1] | [2] | [3] | [4] | [5] | [6] | [7] | [8] | [9] | [10] | [11] | [12] | [13] | [14] | [15] | [16] | [20] | [17] | [18] | [19]

O=C/C(Cl)=C(/Cl)C(=O)O
inactive: [2] | [3] | [4] | [8] | [11] | [12] | [16] | [20] | [18]
active: [1] 100 µM | [5] 136 µM | [6] 151 µM | [7] 136 µM | [9] 132 µM | [10] 167 µM | [13] 83.9 µM | [15] 159 µM | [17] 31.9 µM | [19] 43.7 µM

C=CCOC(N)=O
inactive: [1] | [2] | [3] | [4] | [5] | [6] | [7] | [8] | [9] | [10] | [11] | [12] | [13] | [15] | [16] | [20] | [18] | [19]

BrCc1ccc(Br)cc1
inactive: [1] | [2] | [3] | [4] | [5] | [6] | [7] | [8] | [9] | [10] | [11] | [12] | [13] | [15] | [16] | [20] | [17] | [18] | [19]
